In all, about 360,000 compounds went through this assay and about 11,000 (3.1%) were called active. No stated cut-off is given here; in the data, active means activity change below about -30%; inactive means the rest. The sample as a whole holds a higher share of actives than the screen did.

In PubChem BioAssay AID504652 (National Center for Advancing Translational Sciences (NCATS), 2011) one finds activity change, negative = inhibition data, which are given here for 44 compounds.
On the % scale 0 is the no-effect control and ±100 the full control effect.

For the experiment, the target named is D(1A) dopamine receptor (Homo sapiens) (UniProt P21728). Description: Antagonist of Human D 1 Dopamine Receptor: qHTS. The following applies: HEK293 TREx D1 cells, calcium flux, dopamine EC80; at 10 µM; active compounds read low. Put shortly: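 Inducible Hek293 Trex D1 cells (tetracycline, overnight, 30 C). Calcium dye 30–90 min RT. Antagonist mode: EC80 dopamine added after 180 s compound read.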
Sequence of D(1A) dopamine receptor (Homo sapiens) (P21728 whole entry, looked up): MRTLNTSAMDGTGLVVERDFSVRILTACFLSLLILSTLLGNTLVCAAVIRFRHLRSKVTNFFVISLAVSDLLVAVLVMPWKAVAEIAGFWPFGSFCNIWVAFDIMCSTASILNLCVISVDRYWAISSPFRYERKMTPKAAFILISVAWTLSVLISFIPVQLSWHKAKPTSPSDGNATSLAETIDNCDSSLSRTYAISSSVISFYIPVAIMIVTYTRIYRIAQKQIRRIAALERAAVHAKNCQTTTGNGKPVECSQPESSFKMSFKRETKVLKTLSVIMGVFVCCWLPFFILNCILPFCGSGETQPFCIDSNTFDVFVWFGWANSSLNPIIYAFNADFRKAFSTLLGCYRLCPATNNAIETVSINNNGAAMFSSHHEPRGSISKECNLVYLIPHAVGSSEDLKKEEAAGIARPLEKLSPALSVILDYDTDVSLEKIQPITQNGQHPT
`O=C(CC(O)(C(F)(F)F)C(F)(F)F)Nc1ccc(Cl)c(Cl)c1`: the activity change, negative = inhibition is -45.8% (active). With `O=C1c2cccc3c([N+](=O)[O-])ccc(c23)C(=O)N1CC1CCCO1` (centres undefined), the activity change, negative = inhibition is -30.6% (active).

For the compound `Cc1cc(C(=O)Nc2ccc(C)c(S(=O)(=O)N3CCOCC3)c2)c2ccccc2n1`, the activity change, negative = inhibition is 11.4% (inactive). In the case of `COc1ccccc1C(=O)NC(CCSC)C(=O)N1CCN(C(C)=O)CC1` (centres undefined), the activity change, negative = inhibition was -23.2% (inactive).

On to `O=C(CNC(=O)c1ccc2ccccc2c1)Nc1ncccc1O`, for which the activity change, negative = inhibition was -39.8% (active). `CN(C)CCCn1c(-c2ccc(Cl)cc2)csc1=Nc1ccccc1`: the activity change, negative = inhibition was -34.7% (active).

For the compound `COc1ccc(-c2noc(CCC(=O)N(C)c3ccccc3C)n2)cc1`, the activity change, negative = inhibition is -13% (inactive). `Nn1c(SCC(=O)NC2CCCC2)nnc1-c1ccccc1F`: the activity change, negative = inhibition is 10.8% (inactive). Consider `CCCc1ccc(OCc2ccc(C(=O)N/N=C/c3cccc([N+](=O)[O-])c3)o2)c(OC)c1`, for which the activity change, negative = inhibition was -9.05% (inactive). For `O=C(C1CCCO1)N1CCC(c2nc3ccccc3[nH]2)CC1` (centres undefined), the activity change, negative = inhibition was -12.2% (inactive). With `Cc1cc(Cl)ccc1NC(=O)Cc1ccc(NC(=O)N2CCCCc3ccccc32)cc1`, the activity change, negative = inhibition was -3.59% (inactive). On to `CCN(CCCNC(=O)c1cc2c(=O)n(CC)c3ccccc3c2s1)Cc1ccccc1`, for which the activity change, negative = inhibition was 11.6% (inactive). With `CN1CCN(C(=O)/C(=C\c2cccs2)NC(=O)c2cccs2)CC1` the figure was -40.4% (active); with `COc1cc(CNC(=O)c2cc3n(n2)CCCN(Cc2cccc(F)c2)C3=O)cc(OC)c1OC`, -15.1% (inactive). On to `O=C(Nc1ccc(F)cc1)C1CCN(C(=O)c2ccc([N+](=O)[O-])cc2)CC1`, for which the activity change, negative = inhibition was -37.8% (active). In the case of `Cc1cccc(CNC(=O)c2cnc3sc(N4CCCCC4)nn3c2=O)c1`, the activity change, negative = inhibition is 1.97% (inactive). Turning to `COCCNC(=O)c1ccc(N2CCC3(CC2)OCCO3)c([N+](=O)[O-])c1`, the activity change, negative = inhibition is -74.3% (active). `Cc1cccc(OCCSc2nc3ccccc3n2CC(=O)N2CCCCC2)c1C`: the activity change, negative = inhibition is -17.2% (inactive). `N#Cc1ccc(-c2cccs2)nc1SCc1ccc(Br)cc1`: the activity change, negative = inhibition was -3.69% (inactive). As for `O=C(CSc1nc2ccccc2c(=O)n1CCCO)NC1CC1`, the activity change, negative = inhibition is 8.77% (inactive). With `COc1ccc(C(=O)NC2CC2)cc1OC1CCN(Cc2ccc(SC)cc2)CC1` the figure was -63.9% (active). For `COc1ccc(C(=O)NCCn2nc(C)cc2C)cc1OC1CCN(C(C)=O)CC1`, the activity change, negative = inhibition was 1.96% (inactive).

Consider `CCn1c(Cc2ccccc2)nnc1SCC(=O)Nc1ccccc1`, for which the activity change, negative = inhibition was -30.1% (active).

On to `COc1ccc(C2C(C#N)=C(/N=C/N3CCOCC3)OC3=C2C(=O)CC(C)(C)C3)cc1OC` (centres undefined), for which the activity change, negative = inhibition is 4.71% (inactive).

Regarding `CCn1cc(C(=O)NCCc2ccccc2)c(=O)c2cc(S(=O)(=O)N3CCCCCC3)ccc21`, the activity change, negative = inhibition is -7.94% (inactive). With `O=c1[nH]c2cc(Br)ccc2n2cccc12`, the activity change, negative = inhibition is 17.9% (inactive). As to `Cc1ccc(CN(C(=O)COc2ccc(Cl)cc2C)C2CCS(=O)(=O)C2)o1` (centres undefined), the activity change, negative = inhibition is -2.94% (inactive). For `CC(C)C[C@H](NC(=O)C1CCC(CNC(=O)[C@@H]2CCCN2C(=O)OC(C)(C)C)CC1)C(=O)O` (some centres undefined), the activity change, negative = inhibition is -1.98% (inactive).

Consider `Cc1cc2c(s1)c1cnn(Cc3cc(F)c(Cl)cc3Cl)c(=O)c1n2C`, for which the activity change, negative = inhibition was 3.83% (inactive). With `CCC(=O)NC(NCC1CCCO1)C(Cl)(Cl)Cl` (centres undefined) the figure was -13.3% (inactive). Regarding `COc1ccc(OCCn2cc(C(=O)C3CCCCC3)c3ccccc32)cc1`, the activity change, negative = inhibition is 10.3% (inactive). Consider `CC(C)Oc1ccc(CNC(=O)C2CCN(c3nc4ccccc4n(C)c3=O)CC2)cc1`, for which the activity change, negative = inhibition is 18.8% (inactive). With `CCOC(=O)N/N=C/c1cn(Cc2ccccc2Cl)c2ccccc12`, the activity change, negative = inhibition is -33.9% (active). For `COc1ccc2oc(=O)c(-c3cn4c(n3)sc3cc(OC)ccc34)cc2c1`, the activity change, negative = inhibition is 2.94% (inactive). As for `O=C(CSc1ncn[nH]1)Nc1nc(-c2cccc([N+](=O)[O-])c2)cs1`, the activity change, negative = inhibition was -1.2% (inactive). For the compound `CC1Cc2cc(S(=O)(=O)CCC(=O)NCc3ccc(Cl)cc3)ccc2N1C(=O)C1CC1` (centres undefined), the activity change, negative = inhibition is -19.3% (inactive). For the compound `Cc1ccc(Nc2c(-c3ccc(N(C)C)cc3)nc3nc[nH]n23)cc1`, the activity change, negative = inhibition was 1.41% (inactive).

Consider `Cc1csc2nc(COC(=O)c3ccc(NC(=O)COc4ccccc4F)cc3)cc(=O)n12`, for which the activity change, negative = inhibition is -26.3% (inactive). As for `O=S(=O)(c1ccc(Br)cc1)c1nnn2c1nc(N1CCOCC1)c1sccc12`, the activity change, negative = inhibition was 0.25% (inactive).

As to `COc1ccc(NC(=O)c2ccc3oc(=O)c(S(=O)(=O)c4ccc(F)cc4)cc3c2)c(OC)c1`, the activity change, negative = inhibition is 4.65% (inactive). Regarding `CSc1ncccc1C(=O)Nc1ccc(C)cn1`, the activity change, negative = inhibition is 25.9% (inactive). In the case of `CN1CCN(C(=O)c2ccc(NS(=O)(=O)c3ccccc3)cc2)CC1`, the activity change, negative = inhibition was -3.19% (inactive). Next, `COCCCNC(=S)NC(=O)c1ccc([N+](=O)[O-])cc1`: 5.38% (inactive); `Cc1oc(C)c(C(=O)NCCCC(=O)O)c1C(=O)NCCCC(=O)O`: 1.94% (inactive).
